# Test results taken from paper PMC7862700, “An all-to-all approach to the identification of sequence-specific readers for epigenetic DNA modifications on cytosine”.
# What was measured:
# Assay in all cases: DAPPL (digital affinity profiling via proximity ligation, sequencing); 10 mM Tris-HCl pH 7.5, 50 mM NaCl, 1 mM DTT, 4% glycerol, room temperature, 30 min; GST-TFs on glutathione beads, 16-mer random dsDNA library, 0.1% formaldehyde crosslink after washing; high values mean tight binding
# Details in all cases: protein: recombinant; tags: N-terminal GST; dsDNA, one strand shown
# ELF4 = ELF4 (Homo sapiens, UniProt Q99607 1-663)
# In short: (§1)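 Yeast served to express human transcription factors as GST fusions, which were then captured on glutathione beads and labelled with DNA barcodes. Pooled with a tag-only sample, they were incubated with 200 nmole of a 16-mer random double-stranded DNA library for 30 min at room temperature in Tris/NaCl/DTT/glycerol buffer, washed, crosslinked with 0.1% formaldehyde, ligated by proximity, amplified by PCR and sequenced. Dividing each hexamer's read frequency for a factor by its frequency for the tag-only sample gives the binding signal.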
# ELK4 = target: T1, ELK4 (Homo sapiens, UniProt P28324-2 1-405)
# T1 sequence: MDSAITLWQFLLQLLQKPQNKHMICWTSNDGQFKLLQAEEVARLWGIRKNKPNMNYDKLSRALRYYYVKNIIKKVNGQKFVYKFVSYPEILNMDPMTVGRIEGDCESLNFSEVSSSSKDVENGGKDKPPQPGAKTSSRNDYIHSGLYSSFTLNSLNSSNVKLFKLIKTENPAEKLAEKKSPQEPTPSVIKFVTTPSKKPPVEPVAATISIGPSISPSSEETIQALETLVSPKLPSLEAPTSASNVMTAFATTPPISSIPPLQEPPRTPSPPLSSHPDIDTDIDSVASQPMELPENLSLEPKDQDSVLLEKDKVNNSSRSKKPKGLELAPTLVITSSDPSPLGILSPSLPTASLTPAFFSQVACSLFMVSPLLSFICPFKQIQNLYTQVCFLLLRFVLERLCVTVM
# In short: as §1
# ETV2 = target: T2, ETV2 (Homo sapiens, UniProt O00321 1-342)
# T2 sequence: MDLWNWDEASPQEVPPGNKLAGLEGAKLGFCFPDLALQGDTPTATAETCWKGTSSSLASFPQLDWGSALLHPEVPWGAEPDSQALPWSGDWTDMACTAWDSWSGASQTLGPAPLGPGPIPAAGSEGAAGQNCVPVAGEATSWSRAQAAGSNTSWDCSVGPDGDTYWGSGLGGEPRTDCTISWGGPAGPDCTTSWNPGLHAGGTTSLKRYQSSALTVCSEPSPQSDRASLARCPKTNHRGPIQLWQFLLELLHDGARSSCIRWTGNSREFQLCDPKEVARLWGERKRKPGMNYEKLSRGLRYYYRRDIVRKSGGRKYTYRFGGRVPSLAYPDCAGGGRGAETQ
# In short: as §1
# ELF3 = target: T3, ELF3 (Homo sapiens, UniProt P78545 1-371)
# T3 sequence: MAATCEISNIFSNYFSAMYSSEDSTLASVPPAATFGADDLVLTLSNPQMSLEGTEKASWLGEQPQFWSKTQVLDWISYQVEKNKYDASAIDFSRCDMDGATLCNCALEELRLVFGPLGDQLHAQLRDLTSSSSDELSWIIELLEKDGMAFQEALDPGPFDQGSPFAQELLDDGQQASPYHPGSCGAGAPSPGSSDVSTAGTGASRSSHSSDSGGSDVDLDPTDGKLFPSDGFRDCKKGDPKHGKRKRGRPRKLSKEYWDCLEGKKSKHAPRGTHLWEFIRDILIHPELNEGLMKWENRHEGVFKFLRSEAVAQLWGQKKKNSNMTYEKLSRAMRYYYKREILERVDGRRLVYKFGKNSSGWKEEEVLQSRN
# In short: as §1
# ETV1 = ETV1 (Homo sapiens, UniProt P50549 1-477)
# In short: as §1
# ERF = target: T4, ERF (Homo sapiens, UniProt P50548 1-548)
# T4 sequence: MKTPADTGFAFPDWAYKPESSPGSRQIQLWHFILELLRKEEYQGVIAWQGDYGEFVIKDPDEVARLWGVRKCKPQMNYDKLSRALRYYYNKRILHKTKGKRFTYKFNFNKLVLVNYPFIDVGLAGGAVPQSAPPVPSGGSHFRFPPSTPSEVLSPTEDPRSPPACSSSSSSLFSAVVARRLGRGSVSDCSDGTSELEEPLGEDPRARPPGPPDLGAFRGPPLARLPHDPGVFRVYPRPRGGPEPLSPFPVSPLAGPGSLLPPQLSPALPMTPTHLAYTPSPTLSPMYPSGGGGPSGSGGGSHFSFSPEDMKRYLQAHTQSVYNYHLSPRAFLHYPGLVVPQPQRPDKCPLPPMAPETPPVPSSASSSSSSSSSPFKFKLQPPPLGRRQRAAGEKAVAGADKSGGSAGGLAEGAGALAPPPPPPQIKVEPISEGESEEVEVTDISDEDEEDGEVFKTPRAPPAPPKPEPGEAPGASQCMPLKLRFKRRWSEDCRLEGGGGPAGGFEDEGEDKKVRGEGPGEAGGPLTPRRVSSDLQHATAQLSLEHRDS
# In short: as §1
# ETV3L = target: T5, ETV3L (Homo sapiens, UniProt Q6ZN32 1-361)
# T5 sequence: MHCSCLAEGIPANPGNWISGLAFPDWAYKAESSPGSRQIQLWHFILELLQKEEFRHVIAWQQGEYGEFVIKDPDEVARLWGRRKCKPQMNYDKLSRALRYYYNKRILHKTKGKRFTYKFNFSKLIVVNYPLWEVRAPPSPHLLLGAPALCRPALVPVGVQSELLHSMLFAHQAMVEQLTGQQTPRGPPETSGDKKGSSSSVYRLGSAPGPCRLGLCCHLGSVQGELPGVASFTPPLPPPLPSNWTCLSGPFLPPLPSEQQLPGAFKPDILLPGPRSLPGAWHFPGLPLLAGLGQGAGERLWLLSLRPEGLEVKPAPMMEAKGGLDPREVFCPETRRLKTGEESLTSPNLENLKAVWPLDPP
# In short: as §1
# ETV7 = target: T6, ETV7 (Homo sapiens, UniProt Q9Y603 1-341)
# T6 sequence: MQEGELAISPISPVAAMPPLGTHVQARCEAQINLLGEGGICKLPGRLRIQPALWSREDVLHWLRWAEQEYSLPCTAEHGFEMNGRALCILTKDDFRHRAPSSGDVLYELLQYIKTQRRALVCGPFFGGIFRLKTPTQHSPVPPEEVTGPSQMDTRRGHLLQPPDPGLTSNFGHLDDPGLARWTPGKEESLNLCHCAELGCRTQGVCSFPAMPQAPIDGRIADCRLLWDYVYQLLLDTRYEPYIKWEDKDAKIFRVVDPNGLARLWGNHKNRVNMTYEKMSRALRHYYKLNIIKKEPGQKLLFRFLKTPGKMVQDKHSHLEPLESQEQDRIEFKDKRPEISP
# In short: as §1
# ETV3 = target: T7, ETV3 (Homo sapiens, UniProt P41162-2 1-143)
# T7 sequence: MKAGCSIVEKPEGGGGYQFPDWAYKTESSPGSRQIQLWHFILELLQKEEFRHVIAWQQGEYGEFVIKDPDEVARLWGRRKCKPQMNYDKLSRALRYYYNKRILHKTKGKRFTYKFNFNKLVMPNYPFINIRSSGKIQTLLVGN
# In short: as §1
# ETV6 = ETV6 (Homo sapiens, UniProt P41212 1-452)
# In short: as §1
# Sequence of ETV1 (P50549 whole entry): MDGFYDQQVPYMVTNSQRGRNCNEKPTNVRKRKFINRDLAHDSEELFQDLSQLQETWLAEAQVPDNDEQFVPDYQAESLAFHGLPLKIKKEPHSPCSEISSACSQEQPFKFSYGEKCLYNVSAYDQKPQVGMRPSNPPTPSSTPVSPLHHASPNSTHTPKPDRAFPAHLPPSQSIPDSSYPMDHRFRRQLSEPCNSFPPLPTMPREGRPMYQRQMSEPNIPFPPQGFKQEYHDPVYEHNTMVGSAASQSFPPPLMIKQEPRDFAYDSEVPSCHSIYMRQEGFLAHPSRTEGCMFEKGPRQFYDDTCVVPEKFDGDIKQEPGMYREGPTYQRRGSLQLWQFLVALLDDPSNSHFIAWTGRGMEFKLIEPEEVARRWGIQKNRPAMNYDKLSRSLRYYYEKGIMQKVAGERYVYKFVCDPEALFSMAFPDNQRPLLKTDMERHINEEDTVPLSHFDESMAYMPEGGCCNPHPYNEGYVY
# Sequence of ETV6 (P41212 whole entry): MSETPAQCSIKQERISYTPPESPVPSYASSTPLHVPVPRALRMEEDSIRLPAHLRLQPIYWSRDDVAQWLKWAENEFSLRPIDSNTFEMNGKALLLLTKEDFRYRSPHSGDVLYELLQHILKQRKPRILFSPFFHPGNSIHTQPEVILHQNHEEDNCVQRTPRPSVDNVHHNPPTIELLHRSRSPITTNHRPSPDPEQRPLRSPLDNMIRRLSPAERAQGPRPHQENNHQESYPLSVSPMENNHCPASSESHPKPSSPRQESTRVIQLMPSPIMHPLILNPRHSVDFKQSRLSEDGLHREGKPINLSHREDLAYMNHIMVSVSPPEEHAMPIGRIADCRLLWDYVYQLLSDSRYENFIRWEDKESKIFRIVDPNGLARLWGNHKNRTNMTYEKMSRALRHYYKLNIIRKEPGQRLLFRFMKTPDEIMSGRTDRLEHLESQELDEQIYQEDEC
# Sequence of ELF4 (Q99607 whole entry, the tested form may be a part): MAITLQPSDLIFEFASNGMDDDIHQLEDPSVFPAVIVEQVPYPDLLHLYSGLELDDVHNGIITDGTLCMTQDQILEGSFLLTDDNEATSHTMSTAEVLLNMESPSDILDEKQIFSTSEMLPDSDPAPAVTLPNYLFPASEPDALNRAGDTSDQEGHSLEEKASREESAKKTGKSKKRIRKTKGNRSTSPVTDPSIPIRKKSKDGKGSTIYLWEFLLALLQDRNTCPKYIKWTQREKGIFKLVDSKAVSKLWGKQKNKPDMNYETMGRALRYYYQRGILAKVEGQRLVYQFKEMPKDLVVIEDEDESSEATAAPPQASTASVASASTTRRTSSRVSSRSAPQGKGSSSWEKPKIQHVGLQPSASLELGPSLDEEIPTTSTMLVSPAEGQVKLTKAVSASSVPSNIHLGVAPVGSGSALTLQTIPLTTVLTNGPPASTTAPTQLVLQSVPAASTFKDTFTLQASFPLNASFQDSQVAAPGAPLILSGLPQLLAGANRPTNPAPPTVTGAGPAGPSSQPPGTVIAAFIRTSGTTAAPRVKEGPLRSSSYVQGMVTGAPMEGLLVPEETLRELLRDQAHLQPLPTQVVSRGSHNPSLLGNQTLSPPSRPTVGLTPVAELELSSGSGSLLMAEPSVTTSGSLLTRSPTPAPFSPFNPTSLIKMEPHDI
sequence,measurement,setting,value
CGTTGC,binding signal,ELF4,"1.06 fold enrichment (6-mer frequency, TF over GST control)"
same,binding signal,ELK4,"1.16 fold enrichment (6-mer frequency, TF over GST control)"
same,binding signal,ETV2,"1.12 fold enrichment (6-mer frequency, TF over GST control)"
same,binding signal,ELF3,"1.07 fold enrichment (6-mer frequency, TF over GST control)"
same,binding signal,ETV1,"1.18 fold enrichment (6-mer frequency, TF over GST control)"
same,binding signal,ERF,"1.13 fold enrichment (6-mer frequency, TF over GST control)"
same,binding signal,ETV3L,"1.17 fold enrichment (6-mer frequency, TF over GST control)"
same,binding signal,ETV7,"1.03 fold enrichment (6-mer frequency, TF over GST control)"
same,binding signal,ETV3,"1.16 fold enrichment (6-mer frequency, TF over GST control)"
same,binding signal,ETV6,"1.04 fold enrichment (6-mer frequency, TF over GST control)"
